Assay results: PubChem BioAssay

Each compound was assayed on XIP peptide (Xip251-270) (assay: compounds binding XIP fragment 251-270 – biochemical, small-molecule microarray, fluorescence 635/667 nm, 0.5 µg/mL protein, primary screen (AID 1183)). Settings: fluorescence 635 nm, higher = more signal.

Compound	composite z-score
O=C1c2ccccc2[C@](Cc2ccccc2I)(C(=O)NCc2ccccc2)[C@H](c2ccc(CO)cc2)N1C1CCCCC1	0.713
COc1ccc(C(O)C2C=CC3C(=O)N(C)C(=O)C3N2N2CCCCC2)cc1 (centres undefined)	0.37
C=C1C2CC3C(=C4C(CO[C@@H]4[C@H]4CCCN4S(=O)(=O)c4ccccc4[N+](=O)[O-])C4C(=O)N(C)C(=O)C34)CC2C(=O)N1C (some centres undefined)	0.849
COCCOC(=O)N1C(=O)[C@@]2(c3cc(C#CC4=CCCCC4)ccc31)[C@H](c1ccc(O)cc1)N1[C@H](c3ccccc3)[C@H](c3ccccc3)OC(=O)[C@H]1[C@@H]2C(=O)Nc1nc2ccccc2s1	0.843
C[C@H]1C2=C3C(CC[C@H]4C(OCc5ccc(F)cc5C(F)(F)F)OC[C@](C)([C@@H]34)N(C(=O)OC(C)(C)C)C2)C(CO)C1CO (some centres undefined)	0.724
COCCOC(=O)N1C(=O)[C@@]2(c3cc(C#CC4(O)CCCCCC4)ccc31)[C@H](C(=O)N1CCCCCCC1)[C@H]1C(=O)O[C@H](c3ccccc3)[C@H](c3ccccc3)N1[C@@H]2c1ccc(OCCO)cc1	0.838
COCCOC(=O)N1C(=O)[C@@]2(c3cc(C#CC4(O)CCCCCC4)ccc31)[C@H](C(N)=O)[C@H]1C(=O)O[C@H](c3ccccc3)[C@H](c3ccccc3)N1[C@@H]2c1ccccc1OCCO	0.792
CC(=O)N1Cc2ccccc2C[C@]2(N=C(c3ccc(OCCCO)cc3)O[C@@H]2c2ccccc2)C1=O	0.836
O=C1OCC=C[C@H]2OC34C=CCN(c5ccc(Cl)cc5)C(=O)[C@H]3N(CCCCCO)C(=O)[C@@H]4[C@@H]12 (some centres undefined)	-0.192
